{"source": "PubChem BioAssay AID629", "about": "(Emory University Molecular Libraries Screening Center, 2007)", "note": "Among all 86,000 compounds or so, about 1,400 (1.6%) were called active. The sample holds actives, similar compounds and a random draw of the others, so the mix is not that of the screen. Unmarked numbers belong to inactive results. Cut-off read from the data, not from the text of the source: active = inhibition above about 50%; inactive = the rest."}
{"biological_target": "Estrogen receptor (Homo sapiens) (UniProt P03372)", "sequence (P03372 whole entry, looked up, the tested form may be a part)": "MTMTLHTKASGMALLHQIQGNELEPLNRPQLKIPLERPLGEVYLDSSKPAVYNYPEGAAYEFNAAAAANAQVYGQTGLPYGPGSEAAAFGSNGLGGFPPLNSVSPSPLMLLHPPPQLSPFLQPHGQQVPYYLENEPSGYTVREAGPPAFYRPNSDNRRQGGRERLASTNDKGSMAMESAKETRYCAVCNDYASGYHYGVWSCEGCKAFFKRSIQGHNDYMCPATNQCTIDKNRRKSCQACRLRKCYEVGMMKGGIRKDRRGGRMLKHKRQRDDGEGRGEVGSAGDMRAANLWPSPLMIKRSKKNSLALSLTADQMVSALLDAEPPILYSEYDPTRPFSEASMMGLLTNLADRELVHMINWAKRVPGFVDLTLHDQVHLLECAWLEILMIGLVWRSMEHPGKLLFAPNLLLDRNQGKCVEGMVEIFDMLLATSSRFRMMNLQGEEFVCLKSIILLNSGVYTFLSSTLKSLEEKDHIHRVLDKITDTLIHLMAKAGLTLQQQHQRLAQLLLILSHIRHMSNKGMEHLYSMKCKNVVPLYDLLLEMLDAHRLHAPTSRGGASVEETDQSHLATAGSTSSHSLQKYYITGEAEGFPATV", "experiment": "blockers of SRC-1 peptide recruitment to ERα – biochemical, TR-FRET, ERα LBD, estradiol-bound, primary screen (AID 629);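 note: 0% = receptor plus peptide control and 100% = peptide only without receptor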", "conditions": "TR-FRET ER-alpha LBD / SRC-1 peptide, at 25.6 µM, stronger effect = higher value"}
{"smiles": "O=C(Nc1ccc2oc(-c3ccc4ccccc4c3)nc2c1)c1cccs1", "inhibition": "55% (active)"}
{"smiles": "Cc1cccc(C(=O)Nc2ccccc2N2CCN(c3ccc(F)cc3)CC2)c1", "inhibition": "-12.2%"}
{"smiles": "O=C(Cc1cccc2ccccc12)Nc1ccc2oc(-c3ccccc3)nc2c1", "inhibition": "-1.24%"}
{"smiles": "O=C(Cc1c[nH]c2ccccc12)OCCOC(=O)Cc1c[nH]c2ccccc12", "inhibition": "-4.73%"}
{"smiles": "O=C1CCCc2nn(-c3ccccc3)nc21", "inhibition": "-5.5%"}
{"smiles": "O=C(Nc1nc(-c2ccncc2)cs1)C1COc2ccccc2O1", "note": "(configuration not stated)", "inhibition": "1.84%"}
{"smiles": "CCc1ccccc1NC1c2ccccc2C(=O)N1c1cccnc1", "note": "(configuration not stated)", "inhibition": "-8.02%"}
{"smiles": "O=C(CN1CCN(S(=O)(=O)/C=C/c2ccccc2)CC1)NC(=O)NCc1ccco1", "inhibition": "55% [fluorescence artefact?] (active)"}
{"smiles": "Cc1cccc(-c2nc3c(c(SCC(=O)N4CCOCC4)n2)CCCC3)c1", "inhibition": "-17.1%"}
{"smiles": "O=C(NCc1ccccn1)c1cc2ccccc2oc1=O", "inhibition": "-3.07%"}
{"smiles": "Cn1c(=NC(=O)CSCC(=O)N2CCCCC2)sc2ccccc21", "inhibition": "-2.22%"}
{"smiles": "COc1ccc(-c2ccc(-c3noc(-c4ccncc4)n3)c(OC)n2)cc1", "inhibition": "59.7% (active)"}
{"smiles": "CCOc1cc(NC(=O)c2ccco2)c(OCC)cc1NC(=O)COc1ccccc1", "inhibition": "77.7% [fluorescence artefact?] (active)"}
{"smiles": "Cc1cc2c(c(=O)n1Cc1ccco1)C(c1ccccc1)C(C#N)=C(N)O2", "note": "(configuration not stated)", "inhibition": "-11.1%"}
{"smiles": "O=C(Nc1ccc2nc3n(c(=O)c2c1)CCCCC3)c1ccccc1Cl", "inhibition": "1.87%"}
{"smiles": "N#CCSc1nc2ccccc2c(=O)n1-c1ccccc1", "inhibition": "1.7%"}
{"smiles": "CC1(c2ccccc2Cl)NC(=O)N(CC(=O)NC(=O)NCc2ccco2)C1=O", "note": "(configuration not stated)", "inhibition": "9.78%"}
{"smiles": "COc1ccc(CN(C(=O)CSc2nnc(-c3ccc(OC)c(OC)c3)o2)c2ccc(F)cc2)cc1", "inhibition": "-6.76%"}
{"smiles": "Cc1ccc(-n2c(SCC(=O)Nc3ccc4c(c3)OCO4)nnc2-c2ccccn2)cc1", "inhibition": "-7.91%"}
{"smiles": "O=C(Cc1ccccc1)Nc1c(C(=O)N2CCCCCC2)cnn1-c1ccccc1", "inhibition": "-5.17%"}
{"smiles": "Cc1ccc(S(=O)(=O)Oc2ccc(/C=N/NC(=O)c3c(Cl)cnn3C)cc2)cc1", "inhibition": "-7.62%"}
{"smiles": "COc1ccc(-c2nnc(SCc3cccnc3)o2)cc1", "inhibition": "-6.1%"}
{"smiles": "CC(=O)Nc1ccc(S(=O)(=O)Nc2cccc(NC(=O)C(C)(C)C)c2)cc1", "inhibition": "-5.55%"}
{"smiles": "Cc1cnc(C(=O)OCC(=O)Nc2ccc(Cl)cc2Cl)cn1", "inhibition": "-9.26%"}
{"smiles": "COc1ccc(Cl)cc1NC(=O)c1oc(C)nc1C", "inhibition": "53.9% (active)"}
{"smiles": "CCOc1cc(C(=O)Nc2c(C)ccc3nsnc23)cc(OCC)c1OCC", "inhibition": "8.18%"}
{"smiles": "Cc1ccc(NC(=O)CSCC(=O)N2CCOCC2)cc1", "inhibition": "-2.74%"}
{"smiles": "CCC(C)n1[nH]c(=O)c2c(C)cc(C)nc21", "note": "(configuration not stated)", "inhibition": "-1.94%"}
{"smiles": "C=C(C)Cn1c(SCC(=O)NCc2ccco2)nc2sc3c(c2c1=O)CCC3", "inhibition": "7.04%"}
{"smiles": "C=CCO/N=C(\\C)c1c(O)c(C)c(-c2ccccc2)n(-c2ccccc2)c1=O", "inhibition": "2.56%"}
{"smiles": "COc1cccc(NC(=O)Cc2ccc(C)cc2)c1", "inhibition": "-3.07%"}
{"smiles": "CCOc1ccccc1C(=O)NC1CC2CCCC(C1)N2Cc1ccccc1", "note": "(configuration not stated)", "inhibition": "1.91%"}
{"smiles": "CC1=C(C(=O)Nc2ccccc2)C(c2ccco2)C(C#N)=C(SCC(N)=O)N1", "note": "(configuration not stated)", "inhibition": "-3.05%"}
{"smiles": "Cc1nc(N2CCN(c3ncccn3)CC2)c2oc3ccccc3c2n1", "inhibition": "54.3% [fluorescence artefact?] (active)"}
{"smiles": "O=c1/c(=C/c2ccc(CNS(=O)(=O)c3ccccc3)o2)sc2n1CCN=2", "inhibition": "51.2% [fluorescence artefact?] (active)"}
{"smiles": "CCOc1ccccc1/C=c1\\sc2nc(-c3ccco3)nn2c1=O", "inhibition": "57.2% (active)"}
{"smiles": "Cc1ccc(Nc2nc(CSc3nnnn3-c3ccccc3)cc(=O)[nH]2)cc1", "inhibition": "66.8% [fluorescence artefact?] (active)"}
{"smiles": "COc1ccc(OC)c2c1sc(=NC(=O)CN1C(=O)CCC1=O)n2C", "inhibition": "28.2%"}
{"smiles": "COc1ccc(Cl)cc1C(=O)Nc1ccc(N(C)C(C)=O)cc1", "inhibition": "9.29%"}
{"smiles": "O=C(CCN1CCc2ccccc2C(O)(c2ccccc2)C1)c1ccc2c(c1)OCCO2", "note": "(configuration not stated)", "inhibition": "6.71%"}
{"smiles": "Cc1ccc(SCC(=O)c2cc(C)c(OC(=S)N(C)C)c(C)c2)cc1", "inhibition": "1.54%"}
{"smiles": "COc1ccc(C(=O)N2CC3(C)CC2CC(C)(C)C3)cc1OC", "note": "(configuration not stated)", "inhibition": "-3.82%"}
{"smiles": "Cc1nc2ccc(C(=O)N3CCN(c4ccccc4)CC3)cc2s1", "inhibition": "-14.9%"}
{"smiles": "N#CC1=C(N)Oc2c(sc3ccccc23)C1c1ccco1", "note": "(configuration not stated)", "inhibition": "85.9% [fluorescence artefact?] (active)"}
{"smiles": "Cc1cc(C)c2cc(CN(Cc3nnnn3Cc3ccc(F)cc3)C3CCCC3)c(=O)[nH]c2c1", "inhibition": "7.55%"}
{"smiles": "CCOC(=O)C1=C(C)NC(SC)=NC1c1ccccc1", "note": "(configuration not stated)", "inhibition": "-2.42%"}
{"smiles": "CSc1ccc(S(=O)(=O)Nc2cccc(F)c2)cc1", "inhibition": "61.3% (active)"}
{"smiles": "COc1ccc(NC(=O)CSc2nnc(-c3cccs3)n2Cc2ccco2)cc1OC", "inhibition": "-0.83%"}
{"smiles": "CC(C)n1c(-c2cccs2)nc2ccccc21", "inhibition": "-8.49%"}
{"smiles": "O=C(CSc1nc2cccnc2n1Cc1ccccc1)N1CCc2ccccc21", "inhibition": "34.4%"}
{"smiles": "COc1ccc(-c2noc(-c3ccc(C)cc3)n2)cc1", "inhibition": "-13.3%"}
{"smiles": "Cc1cccc(-c2noc(-c3ccc(F)cc3)n2)c1", "inhibition": "-21.4%"}
{"smiles": "Cc1ccccc1-c1nnc(SCC(=O)NCc2ccc3c(c2)OCO3)n1C", "inhibition": "-3.86%"}
{"smiles": "Cc1cccc(NC(=O)CSc2nnc(-c3ccco3)o2)c1", "inhibition": "-9.42%"}
{"smiles": "COc1ccc(CNC(=O)c2cc3c(=O)n4ccccc4nc3n(CC3CCCO3)c2=N)cc1", "note": "(configuration not stated)", "inhibition": "3.23%"}
{"smiles": "O=C(c1cc2c(s1)CCC2)N1CCN(c2ccccc2)CC1", "inhibition": "67.9% [fluorescence artefact?] (active)"}
{"smiles": "COC(=O)c1cc(NC2c3ccccc3C(=O)N2c2ccc(Cl)cn2)cc(C(=O)OC)c1", "note": "(configuration not stated)", "inhibition": "66.6% (active)"}
{"smiles": "CCN1CCN(C(c2cccnc2)c2cc(Cl)c3cccnc3c2O)CC1", "note": "(configuration not stated)", "inhibition": "65.6% [fluorescence artefact?] (active)"}
{"smiles": "CCCC1(C(=O)OCC)NC(c2ccc(N(C)C)cc2)C2C(=O)N(c3ccc4c(c3)OCCO4)C(=O)C21", "note": "(configuration not stated)", "inhibition": "-19%"}
{"smiles": "COc1cc(OC)c(C(=O)Nc2ccc(N(C)C)cc2)cc1OC", "inhibition": "63.9% [fluorescence artefact?] (active)"}
{"smiles": "Cc1cc(=O)oc2cc(OCC3CC(c4ccccc4Cl)=NO3)ccc12", "note": "(configuration not stated)", "inhibition": "3.5%"}
{"smiles": "CC(C)(C)n1nnnc1C(c1ccc(Cl)cc1)N1CCSCC1", "note": "(configuration not stated)", "inhibition": "-5.89%"}
{"smiles": "COc1ccc(-c2nc3ccccc3n2CCC(C)C)cc1OC", "inhibition": "0.74%"}
{"smiles": "CCNCc1cc2cc(C)ccc2[nH]c1=O", "inhibition": "5.96%"}
{"smiles": "CCCCCN1CC(O)=C(c2ccccc2)C1=N", "inhibition": "2.06%"}
{"smiles": "CSc1nc2nc3c(c(=O)n2[nH]1)CCC3", "inhibition": "-5.51%"}
{"smiles": "COC(=O)C1=C(C(=O)OC)C2(OC1c1ccc(Br)cc1)C(=O)c1ccccc1C2=O", "note": "(configuration not stated)", "inhibition": "-2.52%"}
{"smiles": "O=S(=O)(NCCNS(=O)(=O)c1ccccc1)c1ccccc1", "inhibition": "-4.42%"}
{"smiles": "COc1ccc(N2CCN(C(=O)CSc3ncnc4c3cnn4-c3ccc(OC)cc3)CC2)cc1", "inhibition": "-7.43%"}
{"smiles": "O=C(Nc1ccccc1)Nc1ccccc1C(=O)NCc1ccco1", "inhibition": "-4.11%"}
{"smiles": "CNC(=O)c1c(NC(NC(=O)c2ccco2)C(=O)c2ccc(Cl)cc2)sc2c1CCCC2", "note": "(configuration not stated)", "inhibition": "-3.84%"}
{"smiles": "CC1Cc2ccccc2N1C(=O)CSc1nnc(-c2ccc(S(=O)(=O)N3CCCCC3)cc2)o1", "note": "(configuration not stated)", "inhibition": "72.8% [fluorescence artefact?] (active)"}
{"smiles": "O=C(OCC#CCSc1nnc(-c2ccncc2)o1)c1sc2ccccc2c1Cl", "inhibition": "-0.24%"}
{"smiles": "c1ccc(-c2cc(-c3nnc4sc(-c5ccccn5)nn34)[nH]n2)cc1", "inhibition": "54.2% [fluorescence artefact?] (active)"}
{"smiles": "Cc1nc(NNC(=O)c2ccccc2)cc(-c2ccccc2)n1", "inhibition": "-1.45%"}
{"smiles": "CC(=O)c1cccc(NC(=O)Nc2ccc(C)cc2)c1", "inhibition": "4.59%"}
{"smiles": "CCn1c(=N)c(C(=O)NCCCOC)cc2c(=O)n3cccc(C)c3nc21", "inhibition": "-7.26%"}
{"smiles": "CC1Cc2ccccc2N1C(=O)CSc1nc2ccccc2o1", "note": "(configuration not stated)", "inhibition": "-8.05%"}
{"smiles": "CCOc1cc(N2CCOCC2)c(OCC)cc1NC(=O)COC(=O)[C@H](Cc1c[nH]c2ccccc12)NC(C)=O", "inhibition": "-11.8%"}
{"smiles": "NC(=O)C1(N2CCCCC2)CCN(C2CC(=O)N(Cc3ccc(N4CCCC4=O)cc3)C2=O)CC1", "note": "(configuration not stated)", "inhibition": "-9.78%"}
{"smiles": "Cc1cc(NC(=O)CCC(=O)N(CC(=O)NCC2CCCO2)c2ccccc2C)no1", "note": "(configuration not stated)", "inhibition": "26%"}
{"smiles": "O=C1N=C(N2CCCC2)S/C1=C\\c1cccc(Br)c1", "inhibition": "-3.71%"}
{"smiles": "CCC(C)n1[nH]c(=O)cc1N", "note": "(configuration not stated)", "inhibition": "60.4% (active)"}
{"smiles": "O=C(NCCN1CCN(Cc2ccccc2)CC1)c1cc2c(=O)[nH]c3ccccc3c2s1", "inhibition": "24.2%"}
{"smiles": "COc1ccc(S(=O)(=O)Nc2ccc(F)cc2)c(C)c1C", "inhibition": "10.1%"}
{"smiles": "COc1cc(OC)c(C(=O)NC2CCCCCC2)cc1OC", "inhibition": "-10.8%"}
{"smiles": "Cc1nn(C)cc1CNC(=O)Nc1ccc(Cl)cc1", "inhibition": "5.21%"}
{"smiles": "COc1cc2c(cc1NC(=O)CN1CCN(S(=O)(=O)c3ccc(F)cc3)CC1)oc1ccccc12", "inhibition": "14.2%"}
{"smiles": "COC(=O)c1[nH]c2cccc(C)c2c1NC(=O)CN1CCCc2ccccc21", "inhibition": "33.1%"}
{"smiles": "CC(C)(C)C(=O)Cn1c(NCCO)nc2ccccc21", "inhibition": "-7.55%"}
{"smiles": "O=C(Cn1cc(C(=O)c2cccs2)c2ccccc21)NCc1cccs1", "inhibition": "4.67%"}
{"smiles": "O=C(NCc1ccco1)c1cc(-c2cccnc2)nc2ccc(Cl)cc12", "inhibition": "10.8%"}
